Compounds without any hit were thinned out: in the full panel of roughly 83,000, 20% have a hit.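 Percent growth is the endpoint: 0 to 100 indicates growth inhibition (40 means 60% inhibition), 0 means no net growth, and negative values indicate cell death.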 Unmarked numbers belong to inactive results. Calls of active or inactive are those of the source. The calls were made as follows: active = growth percent below 10; inactive = the rest.
Legend:
Assay in all cases: NCI-60 one-dose screen, 48 h (100 = growth as untreated, 0 = no growth, -100 = all killed)
Conditions in all cases: 10 µM unless noted
HCT-15 colon = test system: HCT-15 colon
HT29 colon = test system: HT29 colon
SNB-75 CNS = test system: SNB-75 CNS
SNB-19 CNS = test system: SNB-19 CNS
U251 CNS = test system: U251 CNS
PC-3 prostate = test system: PC-3 prostate
SK-MEL-5 melanoma = test system: SK-MEL-5 melanoma
UACC-62 melanoma = test system: UACC-62 melanoma
SK-MEL-28 melanoma = test system: SK-MEL-28 melanoma
LOX IMVI melanoma = test system: LOX IMVI melanoma

## CN(CCOc1ccc(C#N)cc1)CCOc1ccc(C#N)cc1
HCT-15 colon
  growth: 85.8%
HT29 colon
  growth: 88.7%
SNB-75 CNS
  growth: 83.4%
SNB-19 CNS
  growth: 44.5%
U251 CNS
  growth: 78%
PC-3 prostate
  growth: 71.7%
SK-MEL-5 melanoma
  growth: 6.74% (active)
UACC-62 melanoma
  growth: 73.4%
SK-MEL-28 melanoma
  growth: 94.9%

## COc1ccc2[nH]cc(C(c3cc(F)cc(F)c3)c3c[nH]c4ccc(OC)cc34)c2c1
HCT-15 colon
  growth: 65.2%
HT29 colon
  growth: 81.5%
SNB-75 CNS
  growth: 85.9%
SNB-19 CNS
  growth: 82.9%
U251 CNS
  growth: 86.8%
PC-3 prostate
  growth: 50.2%
UACC-62 melanoma
  growth: 85.5%
LOX IMVI melanoma
  growth: 67.3%
SK-MEL-28 melanoma
  growth: 105%

## Cc1ccc(-c2csc(NC(=O)CN3CCN(c4cc5c(cc4F)c(=O)c(C(=O)O)cn5C4CC4)CC3)n2)cc1
HCT-15 colon
  growth: 10.2%
HT29 colon
  growth: 0.375% (active)
SNB-75 CNS
  growth: 20.1%
SNB-19 CNS
  growth: 27.7%
U251 CNS
  growth: 7.62% (active)
PC-3 prostate
  growth: 6.64% (active)
UACC-62 melanoma
  growth: 19.1%
LOX IMVI melanoma
  growth: 0.737% (active)
SK-MEL-28 melanoma
  growth: 41%

## CCCCC(=O)c1ccco1
HCT-15 colon
  growth: 102%
HT29 colon
  growth: 103%
SNB-75 CNS
  growth: 86.8%
SNB-19 CNS
  growth: 86.4%
U251 CNS
  growth: 102%
PC-3 prostate
  growth: 85.8%
UACC-62 melanoma
  growth: 94.9%
LOX IMVI melanoma
  growth: 99.6%
SK-MEL-28 melanoma
  growth: 103%

## CCN(CC)CCNC(=O)c1cn2ncnc(Oc3ccc(NC(=O)Nc4ccc(Cl)c(C(F)(F)F)c4)c(F)c3)c2c1C
HCT-15 colon
  growth: -38.7% (active)
HT29 colon
  growth: -42.3% (active)
SNB-75 CNS
  growth: -7.89% (active)
SNB-19 CNS
  growth: -48% (active)
U251 CNS
  growth: -48.6% (active)
PC-3 prostate
  growth: 7.99% (active)
SK-MEL-5 melanoma
  growth: -20.3% (active)
UACC-62 melanoma
  growth: -46.2% (active)
SK-MEL-28 melanoma
  growth: -86.6% (active)

## CNC(=O)c1c(NC(=O)c2ccc(C(F)(F)F)cc2)sc2c1CCC(=O)C2
HCT-15 colon
  growth: -54.1% (active)
HT29 colon
  growth: 5.12% (active)
SNB-75 CNS
  growth: -17.4% (active)
SNB-19 CNS
  growth: 2.58% (active)
U251 CNS
  growth: -12.8% (active)
PC-3 prostate
  growth: -30.9% (active)
UACC-62 melanoma
  growth: -29.1% (active)
LOX IMVI melanoma
  growth: 1.51% (active)
SK-MEL-28 melanoma
  growth: 4.24% (active)

## O=C(O)CCCN1C(=O)/C(=C/C(Cl)=C/c2ccccc2)SC1=S
HCT-15 colon
  growth: -54.3% (active)
HT29 colon
  growth: 7.49% (active)
SNB-75 CNS
  growth: 35.9%
SNB-19 CNS
  growth: 37.4%
U251 CNS
  growth: 21%
PC-3 prostate
  growth: 36.5%
UACC-62 melanoma
  growth: 10.1%
LOX IMVI melanoma
  growth: -55.5% (active)
SK-MEL-28 melanoma
  growth: 7.4% (active)

## Nc1ncnc2c1N=C(c1ccc(Cl)cc1)CC(c1ccc3c(c1)OCO3)N2 (stereo unspecified)
HCT-15 colon
  growth: 98.6%
HT29 colon
  growth: 91.7%
SNB-75 CNS
  growth: 85.7%
SNB-19 CNS
  growth: 86.4%
U251 CNS
  growth: 92.8%
PC-3 prostate
  growth: 85.2%
UACC-62 melanoma
  growth: 94.8%
LOX IMVI melanoma
  growth: 96.5%
SK-MEL-28 melanoma
  growth: 99.8%

## O=C(Cn1c2c(c3ccccc31)CCCC2)Nc1ccc(-c2nc3ccccc3s2)cc1
HCT-15 colon
  growth: 101%
HT29 colon
  growth: 107%
SNB-75 CNS
  growth: 106%
SNB-19 CNS
  growth: 100%
U251 CNS
  growth: 96.9%
PC-3 prostate
  growth: 94.7%
UACC-62 melanoma
  growth: 90.1%
LOX IMVI melanoma
  growth: 79.9%
SK-MEL-28 melanoma
  growth: 103%

## N#C/C(=C/c1ccc([N+](=O)[O-])cc1)n1nnc2cc(F)c(F)cc21
HCT-15 colon
  growth: -7.15% (active)
HT29 colon
  growth: 69.4%
SNB-75 CNS
  growth: 74.9%
SNB-19 CNS
  growth: 73.7%
U251 CNS
  growth: 59%
PC-3 prostate
  growth: 52.5%
UACC-62 melanoma
  growth: 57.2%
LOX IMVI melanoma
  growth: 42.4%
SK-MEL-28 melanoma
  growth: 97.6%

## CCCCCCNC(=O)Oc1ccc(/C(=C(/C)Cc2ccc(OC)cc2)c2ccc(OCCCN(C)C)cc2)cc1
HCT-15 colon
  growth: -6.62% (active)
HT29 colon
  growth: -55.9% (active)
SNB-75 CNS
  growth: 65.9%
SNB-19 CNS
  growth: 45.7%
U251 CNS
  growth: -46.7% (active)
PC-3 prostate
  growth: 24.3%
UACC-62 melanoma
  growth: -25.1% (active)
LOX IMVI melanoma
  growth: -60.5% (active)
SK-MEL-28 melanoma
  growth: -43.5% (active)

## O=C(CSc1nnc2n1S(=O)(=O)c1ccccc1N2c1ccccc1)Nc1nc2ccc(F)cc2s1
HCT-15 colon
  growth: 104%
HT29 colon
  growth: 104%
SNB-75 CNS
  growth: 85.5%
SNB-19 CNS
  growth: 99.6%
U251 CNS
  growth: 103%
PC-3 prostate
  growth: 89.5%
UACC-62 melanoma
  growth: 81.2%
LOX IMVI melanoma
  growth: 85.8%
SK-MEL-28 melanoma
  growth: 117%

## CCSc1nc(NC)c2cc(-c3ccc(C(F)(F)F)cc3)ccc2n1
HCT-15 colon
  growth: 95.5%
HT29 colon
  growth: 98.9%
SNB-75 CNS
  growth: 99.4%
SNB-19 CNS
  growth: 97%
U251 CNS
  growth: 103%
PC-3 prostate
  growth: 94.9%
SK-MEL-5 melanoma
  growth: 97.9%
UACC-62 melanoma
  growth: 92.9%
SK-MEL-28 melanoma
  growth: 95%

## CC[C@]12C=CCN3CC[C@@]4(c5cc(NC(=O)CCC(=O)OCc6cn(Cc7ccc(F)cc7)nn6)c(OC)cc5N(C)[C@H]4[C@@](O)(C(=O)OC)[C@@H]1OC(C)=O)[C@@H]32
HCT-15 colon
  growth: 105%
SNB-75 CNS
  growth: 97%
SNB-19 CNS
  growth: 98.5%
U251 CNS
  growth: 101%
PC-3 prostate
  growth: 93.8%
SK-MEL-5 melanoma
  growth: 112%
UACC-62 melanoma
  growth: 98%
LOX IMVI melanoma
  growth: 99.3%
SK-MEL-28 melanoma
  growth: 109%
